# Data published in PubChem BioAssay AID488890 (Southern Research Specialized Biocontainment Screening …, 2010).
# About 1,300 (0.41%) of roughly 320,000 compounds were called active. Inconclusive results (about 3%) are left out. How the calls were made is not given here. The list is a sample of the results. Potency and affinity values are given separately.
# Experiment: growth inhibition of non-replicating M. tuberculosis (AID 488890);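 further: plate controls were DMSO cells for no effect and high antibiotic wells for full effect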
# Details: Mycobacterium tuberculosis non-replicating, at 25 µM, stronger effect = higher value
row,SMILES,inhibition [%]
1,CNC(=O)/C(C#N)=C/c1ccc(OCCOc2ccccc2)cc1,63.6
2,CCOc1ccc(NC(=O)CCC(=O)N/N=C/c2ccc3c(c2)OCO3)cc1,12.5
3,O=C(N/N=C/c1ccc(Br)s1)c1cccc([N+](=O)[O-])c1,-22
4,Cn1cccc1/C=N\NC(=O)c1cncc(Br)c1,-6.5
5,Cc1ccc(/C=N/NC(=O)C(C)Oc2ccccc2[N+](=O)[O-])s1 (stereo not given),-10.9
6,CCOc1ccc(NC(C)C(=O)N/N=C/c2ccc([N+](=O)[O-])cc2)cc1 (stereo not given),7.41
7,CCOc1ccc(/C=N/NC(=O)CCC(=O)Nc2ccc(F)cc2)cc1,1.12
8,O=C(N/N=C/c1cccc([N+](=O)[O-])c1)c1cccc(Br)c1,-5.27
9,O=C(N/N=C/c1ccc(O)cc1)c1cncc(Br)c1,17.6
10,COC(=O)c1c(C)[nH]c(C(=O)CSc2nnnn2-c2ccccc2)c1C,-4
11,O=C(COC(=O)c1ccccc1NC(=O)c1ccco1)NC1CCS(=O)(=O)C1 (stereo not given),73.7
12,O=C(COC(=O)C1CCN(C(=O)Nc2ccccc2)CC1)NCC(F)(F)F,-2.77
13,CS(=O)(=O)N1CCC(C(=O)NCc2ccc(Cl)cc2)CC1,8.1
14,COc1ccc(-n2nc3cc(C)c(NC(C)=O)cc3n2)cc1,1.69
15,COC(=O)Cn1c(CN2CCN(C(=O)c3ccco3)CC2)nc2c1c(=O)n(C)c(=O)n2C,0.07
16,O=P(Cc1cccc[n+]1[O-])(c1ccccc1)c1ccccc1,-13.7
17,CC(C)C(c1nnnn1Cc1ccccc1)N1CCN(Cc2ccc3c(c2)OCO3)CC1 (stereo not given),31.2
18,Cc1nc(SCC(=O)N2CCOCC2)c2c(=O)n(C)c(=O)n(CC(C)C)c2n1,-4.99
19,O=C(N/N=C/c1ccc(Br)s1)c1ccc([N+](=O)[O-])cc1,10.3
20,Cc1onc(-c2ccccc2)c1C(=O)N/N=C/c1cccs1,51.2
21,O=C(NN=Cc1ccc(N2CCOCC2)s1)c1ccc([N+](=O)[O-])cc1,0.11
22,Cc1ccccc1NCC(=O)N/N=C/c1ccc([N+](=O)[O-])cc1,10
23,Cc1onc(-c2ccccc2)c1C(=O)N/N=C/c1ccc([N+](=O)[O-])c(O)c1,32
24,CCOC(=O)N/N=C\c1ccc(C)s1,-9.49
25,Cc1ccccc1NCC(=O)N/N=C\C=C\c1cccc([N+](=O)[O-])c1,44

row,SMILES,inhibition [%]
1,CCOC(=O)N/N=C/c1ccc(N2CCOCC2)s1,1.14
2,CN(Cc1nc2ccccc2c(=O)[nH]1)C(=O)c1ccc(S(=O)(=O)N(C)C)cc1,-7.99
3,Cc1ccc(Cc2c(C)c(C#N)c3[nH]c4ccccc4n3c2=O)cc1,55.7
4,COc1ccc(S(=O)(=O)N2CCC(Nc3ccccc3Cl)CC2)cc1,35
5,COc1ccc(NC(=O)CN(Cc2ccccc2)S(C)(=O)=O)c(OC)c1,6.99
6,CO/N=C(\C)c1ncc(C(F)(F)F)cc1N1CCOCC1,-6.77
7,Cc1ccc(C(=O)NC(NCC2CCCO2)C(Cl)(Cl)Cl)cc1 (stereo not given),-8.87
8,CC1CCCN(CCCNC(=O)c2ccc(N3CCCC3=O)cc2)C1 (stereo not given),-2.78
9,O=C(CCC(=O)N1CCN(c2ccccc2)CC1)Nc1nnc(C2CCCCC2)s1,-14.5
10,O=C(CSc1nnc(COc2ccccc2F)n1-c1ccccc1)NC1CCS(=O)(=O)C1 (stereo not given),-2.12
11,Cc1ccc(NC(=S)N(CCN(C)C)Cc2cc3cc(C)ccc3[nH]c2=O)cc1,56.8
12,COc1ccccc1CNC(=O)c1cnccn1,41.3
13,O=C(N/N=C/c1ccc(Br)s1)c1ccccc1[N+](=O)[O-],88.6
14,O=C(N/N=C\c1cc(Br)c(Br)o1)c1cncc(Br)c1,-11.5
15,COc1cc([N+](=O)[O-])cc(/C=N/NC(=O)c2cncc(Br)c2)c1O,10.5
16,O=C(N/N=C/c1ccc(Cl)s1)c1ccccc1[N+](=O)[O-],19.9
17,Cc1ccc(-c2cc(C(=O)OCn3nnc4ccccc4c3=O)c3ccccc3n2)cc1,-0.92
18,O=C1c2ccccc2C(=O)N1C1CCCCC1,-9.63
19,CC1NC(=S)N(C2CCCCC2)C1=O (stereo not given),7.51
20,COc1ccc2[nH]c(=O)c(CN(C(=O)c3cccnc3)c3ccc(C)c(C)c3)cc2c1,-6.7
21,O=C(O)c1cccc(CSc2nnc(-c3ccco3)o2)c1,3.8
22,Cc1cccc(-c2nnc(SCc3ccccc3)o2)c1,64.4
23,O=C(O)c1ccc(CSc2nnc(-c3ccco3)o2)cc1,3.82
24,Brc1ccc(-c2nnc(-c3ccco3)o2)cc1,9.05
25,COc1ccccc1N1CCN(CC(O)COCc2cccs2)CC1 (stereo not given),-4.29

row,SMILES,inhibition [%]
1,Cc1c(NC(=O)c2ccccc2NC(=O)COc2ccccc2)cccc1C(=O)O,4.87
2,COc1cc2[nH]c(=O)n(C3CCCCC3)c(=O)c2cc1OC,6.65
3,COc1c[nH]n(-c2ccccc2)c(=O)c1=O,3.41
4,O=C(C1CC(=O)N(c2ccc(Cl)cc2)C1)N1CCOCC1 (stereo not given),-7.5
5,COc1ccc(OCC(=O)N/N=C2\CCCc3ccccc32)cc1,34.2
6,COc1ccc(OCC(=O)N/N=C2\CCCCc3ccccc32)cc1,22.5
7,Cc1c(Cl)c([N+](=O)[O-])nn1CC(=O)N1CCN(Cc2ccccc2)CC1,-5.75
8,O=C(COc1c(Cl)cccc1Cl)NN1C(=O)CSC1=S,8.7
9,CCCCCCCCCC(=O)N/N=C(\C)c1cccnc1,-3.96
10,C/C(=N\NC(=O)CCCNc1ccccc1)c1ccncc1,1.29
11,C/C(=N\NC(=O)CCCNc1cccc(C)c1)c1ccncc1,-0.79
12,CCCCCCCC(=O)N/N=C(\C)c1cccnc1,-21.2
13,FC(F)C(F)(F)C1=CC(c2ccccc2)=NCCN1,12.6
14,COc1ccc(CN(C(=O)c2ccco2)C2CCS(=O)(=O)C2)cc1 (stereo not given),1.18
15,Cn1cccc1/C=N/NC(=O)c1cc(-c2cccs2)nc2ccccc12,-12.1
16,COc1ccc(CNC(=O)C(C)c2ccc([N+](=O)[O-])cc2)cc1 (stereo not given),36.2
17,COc1ccc(N2CCN(S(=O)(=O)c3ccc4c(c3)CC(C)N4C(=O)C3CC3)CC2)cc1 (stereo not given),-6.48
18,O=C(OCC(=O)N1CCN(S(=O)(=O)c2ccccc2)CC1)c1ccc([N+](=O)[O-])o1,66.7
19,CCc1ccc(C(=O)OCC(=O)c2c(N)n(CC(C)C)c(=O)n(C)c2=O)cc1,24.9
20,O=C(COC(=O)c1ccc([N+](=O)[O-])o1)NCc1ccccc1,49.8
21,O=C(COC(=O)c1ccc([N+](=O)[O-])o1)c1ccccc1,22.4
22,Cn1c(N)c(C(=O)COC(=O)c2ccc([N+](=O)[O-])o2)c(=O)n(C)c1=O,69.7
23,O=C(OCC(=O)N1CCN(S(=O)(=O)c2ccc(Cl)cc2)CC1)c1ccc([N+](=O)[O-])o1,67.7
24,COc1ccc(OC)c(C(=O)COC(=O)c2ccc([N+](=O)[O-])o2)c1,54.8
25,COc1cc(C(=O)COC(=O)c2ccc([N+](=O)[O-])o2)cc(OC)c1OC,34.7
